A selection: hits, their analogues and other compounds. The true share with any hit is near 2.6%.
Mcl1-Noxa inh: disrupts binding of human Mcl-1 to Noxa peptide | TR-FRET Mcl-1/Noxa peptide binding, 2 h | inhibition, % at 21.7 µM | Q07820 | 1.5% of 220,000 active;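 active means compounds that cut the protein-peptide binding signal by more than 50% relative to plate controls in a single-dose test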;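 further: His-tagged Mcl-1 with rhodamine Noxa BH3 peptide and terbium anti-His antibody; 0% = Mcl-1 plus Noxa peptide wells and 100% = peptide-only wells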
Target sequence (Q07820 whole entry, looked up): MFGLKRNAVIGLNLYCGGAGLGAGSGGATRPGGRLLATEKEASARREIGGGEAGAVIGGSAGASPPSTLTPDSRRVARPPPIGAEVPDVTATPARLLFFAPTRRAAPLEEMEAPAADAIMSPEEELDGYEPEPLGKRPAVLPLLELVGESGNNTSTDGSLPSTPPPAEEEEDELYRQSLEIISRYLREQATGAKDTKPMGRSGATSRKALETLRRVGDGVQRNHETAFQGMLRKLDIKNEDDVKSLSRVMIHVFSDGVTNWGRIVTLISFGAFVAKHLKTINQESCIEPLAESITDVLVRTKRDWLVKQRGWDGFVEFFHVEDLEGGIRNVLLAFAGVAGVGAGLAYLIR
Bim-Mcl-1: human Bim-Mcl-1 interaction inhibition. Bead-based flow cytometry, Bim peptide-Mcl-1 binding. Q07820. 0.1% of 190,000 active. inhibition, % at 10 µM; in the data active means inhibition above about 40%;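 further: 0% = no compound tracer wells and 100% = peptide blocker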
MCL1 BIM primary: disrupts human MCL1 binding to BIM-BH3 peptide; Q07820; GST-MCL1 / FITC-Bim-BH3 fluorescence polarization; inhibition, % at 10.9 µM; 0.68% of 320,000 active;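 active means inhibition above the mean inhibition of all tested compounds plus 3 SD, set per campaign, cut at about 40% in these data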;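 further: 0% = DMSO wells and 100% = unlabeled Bim-BH3 peptide control; higher means more loss of mP so more displacement of Bim peptide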
eIF4E 4G PPI: inhibitors of eIF4E and eIF4G interaction in translation initiation; P63073+Q04637; TR-FRET eIF4E-eIF4GI(517-606) binding, 2 h; inhibition, % at 21.7 µM; 0.37% of 220,000 active;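 active means inhibition above about 30%, limit read from the data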;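 further: 0% = full FRET control wells and 100% = background wells lacking eIF4GI fragment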
Mcl1-Bid inh: disrupts binding of human Mcl-1 to Bid peptide; Q07820; AID 1021; 0.97% of 220,000 active; inhibition, % at 21.7 µM; TR-FRET Mcl-1/Bid-Dy647 peptide binding, 1536-well;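 active means compounds that cut the binding signal by more than half at the single screening dose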;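 further: His-tagged Mcl-1 with europium anti-His antibody binding Bid BH3 peptide; 0% = Mcl-1 plus peptide wells and 100% = peptide-only wells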
14-3-3 Bad PPI: disrupts binding of bovine 14-3-3 zeta to phospho-Bad peptide | inhibition, % at 21.7 µM | AID 781 | TR-FRET 14-3-3zeta/Dy647-pBad peptide displacement, 1 h | 0.71% of 220,000 active;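 active means inhibition above about 70%, limit read from the data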;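 further: 0% = full 14-3-3 plus peptide FRET controls and 100% = background without 14-3-3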
Target sequence (P63103 whole entry, looked up): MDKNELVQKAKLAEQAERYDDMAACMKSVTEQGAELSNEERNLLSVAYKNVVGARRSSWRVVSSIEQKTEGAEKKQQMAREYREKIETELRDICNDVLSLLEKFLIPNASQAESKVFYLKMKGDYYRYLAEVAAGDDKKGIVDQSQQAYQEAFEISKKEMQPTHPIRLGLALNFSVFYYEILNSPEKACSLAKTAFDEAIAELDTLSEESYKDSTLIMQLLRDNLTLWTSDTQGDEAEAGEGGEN
An asterisk follows results filed as active; ! = a repeat was not active; [ ] = remark or other dose.

`CCOC(=O)C1CCN(CC(=O)N2C(C)CCCC2C)CC1` (configuration not stated) gave Mcl1-Noxa inh 29.9, Bim-Mcl-1 -1.0, MCL1 BIM primary -4.0, eIF4E 4G PPI 3.1, Mcl1-Bid inh 64.8* and 14-3-3 Bad PPI 58.5.
For Cc1cc(NC(=O)Nc2ccccc2F)ccc1Br the results were Mcl1-Noxa inh 13.1, Bim-Mcl-1 0.0, MCL1 BIM primary -3.6, eIF4E 4G PPI 2.0, Mcl1-Bid inh 1.3 and 14-3-3 Bad PPI -5.4.
Screening Nc1nc(C2CC(=O)OC23CCCCC3)cs1 (configuration not stated) returned Mcl1-Noxa inh -6.0, Bim-Mcl-1 -4.0, MCL1 BIM primary 10.7, eIF4E 4G PPI 5.2, Mcl1-Bid inh -14.4 and 14-3-3 Bad PPI -0.6.
Screening CC(C)CC(=O)Nc1nnc(SCC(=O)Nc2nccs2)s1 returned MCL1 BIM primary 11.5.
`COc1ccc(CCNC(=S)NC2CCN(Cc3ccccc3)CC2)cc1` gave Mcl1-Noxa inh 3.9, Bim-Mcl-1 -2.0, MCL1 BIM primary 5.2, eIF4E 4G PPI -1.3, Mcl1-Bid inh -27.7 and 14-3-3 Bad PPI -25.0.
For CC(=O)c1ccc(NC(=S)NCc2ccc(Cl)cc2Cl)cc1 the results were Mcl1-Noxa inh 15.8, Bim-Mcl-1 1.0, MCL1 BIM primary 10.4, eIF4E 4G PPI 1.3, Mcl1-Bid inh -46.6 and 14-3-3 Bad PPI -14.9.
CC1CCCCC1NC(=O)COC(=O)c1cc(=O)c2ccccc2o1 (configuration not stated) was read as Mcl1-Noxa inh 10.6, Bim-Mcl-1 -2.0, MCL1 BIM primary -7.6, eIF4E 4G PPI -1.8, Mcl1-Bid inh 3.4 and 14-3-3 Bad PPI -3.7.
CCCCCCn1nc(C(=O)Nc2nc3c(s2)CCCC3)c2ccccc2c1=O was read as Mcl1-Noxa inh 25.3, Bim-Mcl-1 45.0*, MCL1 BIM primary 0.4, eIF4E 4G PPI 0.1, Mcl1-Bid inh 9.9 and 14-3-3 Bad PPI 15.8.
For CCOc1ccc(OCC(=O)Nc2ccc(S(=O)(=O)Nc3cc(C)nc(C)n3)cc2)cc1 the results were Mcl1-Noxa inh 68.4*, Bim-Mcl-1 -4.0, MCL1 BIM primary 1.6, eIF4E 4G PPI 2.7, Mcl1-Bid inh 2.1 and 14-3-3 Bad PPI 0.1.
Screening Cc1ccccc1CN(C)CC(=O)NC(C)CCc1ccccc1 (configuration not stated) returned Mcl1-Noxa inh -5.5, Bim-Mcl-1 -1.0, MCL1 BIM primary -11.0, eIF4E 4G PPI 0.7, Mcl1-Bid inh -20.4 and 14-3-3 Bad PPI -3.0.
Screening O=C(COCC(=O)NCc1ccccc1)NCc1ccccc1 returned Mcl1-Noxa inh 3.8, Bim-Mcl-1 49.0*, MCL1 BIM primary -2.4, eIF4E 4G PPI -2.2, Mcl1-Bid inh -18.6 and 14-3-3 Bad PPI -8.9.
Screening Nc1[nH]c(=O)ncc1F returned Mcl1-Noxa inh -9.9, Bim-Mcl-1 -1.0, MCL1 BIM primary -8.9, eIF4E 4G PPI -2.4, Mcl1-Bid inh 57.5*! and 14-3-3 Bad PPI -3.5.
Screening O=C(c1ccc(F)cc1)N1CCN(C2CC3CCC2C3)CC1 (configuration not stated) returned Mcl1-Noxa inh 7.0, Bim-Mcl-1 5.0, MCL1 BIM primary 5.9, eIF4E 4G PPI -4.2, Mcl1-Bid inh -17.4 and 14-3-3 Bad PPI 4.6.
CCOC(=O)Cn1c(=NC(=O)CSC(C)=O)sc2ccccc21 was read as Mcl1-Noxa inh 11.2, Bim-Mcl-1 0.0, MCL1 BIM primary 5.4, eIF4E 4G PPI -1.7, Mcl1-Bid inh -1.2 and 14-3-3 Bad PPI -7.8.
For COc1ccc(S(=O)(=O)Nc2cccc(S(=O)(=O)N3CCCC3)c2)cc1OC the results were MCL1 BIM primary -0.4.
O=S(=O)(Nc1ccc(N2CCCCC2)cc1)c1ccc(F)c(F)c1 was read as Mcl1-Noxa inh 51.3*, Bim-Mcl-1 5.0, MCL1 BIM primary 1.6, eIF4E 4G PPI 7.2, Mcl1-Bid inh -41.1 and 14-3-3 Bad PPI -11.1.
Screening O=c1[nH]c(/C=C/c2ccccc2[N+](=O)[O-])nc2ccccc12 returned Mcl1-Noxa inh 3.8, Bim-Mcl-1 -10.0, MCL1 BIM primary -0.1, eIF4E 4G PPI 3.4, Mcl1-Bid inh 53.5* and 14-3-3 Bad PPI 70.5*[fluorescence artefact?].
`NS(=O)(=O)c1ccc(NC(=O)c2ccc3nccnc3c2)cc1` gave Mcl1-Noxa inh 23.4, MCL1 BIM primary -5.2, eIF4E 4G PPI 93.6*, Mcl1-Bid inh -1.7 and 14-3-3 Bad PPI 4.5.
CSc1nc(SCCO)c2sc3nc(-c4ccco4)c4c(c3c2n1)CC(C)(C)OC4 was read as Mcl1-Noxa inh 99.2*, Bim-Mcl-1 6.0, eIF4E 4G PPI 11.8, Mcl1-Bid inh 84.7* and 14-3-3 Bad PPI 18.3.
COCCCNCC(=O)c1c(N)n(Cc2ccccc2)c(=O)n(C)c1=O was read as Mcl1-Noxa inh 36.6, Bim-Mcl-1 0.0, MCL1 BIM primary -4.2, eIF4E 4G PPI 8.6, Mcl1-Bid inh 34.5 and 14-3-3 Bad PPI 75.2*.
NC(=O)COc1c(-c2ccccc2)oc2ccccc2c1=O was read as Mcl1-Noxa inh 16.6, Bim-Mcl-1 3.0, MCL1 BIM primary 8.0, eIF4E 4G PPI 11.4, Mcl1-Bid inh 97.5* and 14-3-3 Bad PPI -4.9.
Screening COc1ccccc1N1CCN(C(=O)c2ccc3c(c2)NC(=O)C(CSCc2ccccc2C)N3)CC1 (configuration not stated) returned MCL1 BIM primary -14.6.
Screening CC(/C=N\NC(=O)CN1CCN(S(=O)(=O)c2ccc(C)cc2)CC1)=C\c1ccccc1 returned Mcl1-Noxa inh 28.0, Bim-Mcl-1 -11.0, MCL1 BIM primary -1.0, eIF4E 4G PPI 32.5*[fluorescence artefact?], Mcl1-Bid inh -53.7 and 14-3-3 Bad PPI 80.5*[fluorescence artefact?].
O=C(O)c1cccc2c1C(=O)c1ccccc1C2=O was read as Mcl1-Noxa inh 8.3, Bim-Mcl-1 0.0, MCL1 BIM primary -1.6, eIF4E 4G PPI 1.3, Mcl1-Bid inh -6.1 and 14-3-3 Bad PPI -6.9.
Cc1ccc(C(=O)NN2CC(O)=C(c3nc(-c4cccc([N+](=O)[O-])c4)cs3)C2=N)cc1 was read as Mcl1-Noxa inh 56.4*, Bim-Mcl-1 4.0, MCL1 BIM primary 10.1, eIF4E 4G PPI 8.0, Mcl1-Bid inh 5.2 and 14-3-3 Bad PPI 46.5.
Screening COc1ccc(C(C)=O)cc1CSc1nnc(-c2ccc(Cl)cc2)n1-c1ccccc1 returned Mcl1-Noxa inh 2.3, Bim-Mcl-1 -1.0, MCL1 BIM primary -2.8, eIF4E 4G PPI -9.6, Mcl1-Bid inh 6.0 and 14-3-3 Bad PPI 0.2.
`NC(=O)c1cc[n+](CC(=O)NC(=O)Nc2ccccc2)cc1` gave MCL1 BIM primary 1.4.
`CCCCCCn1c(=O)[nH]c2nc3cc(N)c(C)cc3nc2c1=O` gave Mcl1-Noxa inh -99.3, Bim-Mcl-1 4.0, eIF4E 4G PPI 26.6, Mcl1-Bid inh -68.6 and 14-3-3 Bad PPI 18.1.
`CCCCc1nnc2c(N(C)S(=O)(=O)c3ccccc3)nc3ccccc3n12` gave Mcl1-Noxa inh 19.1, MCL1 BIM primary -0.5, eIF4E 4G PPI -2.6, Mcl1-Bid inh 55.1* and 14-3-3 Bad PPI 13.6.
Screening C=CCNC(=O)c1c(CSc2ccc(F)cc2)noc1C(=O)NCCC returned MCL1 BIM primary 2.4.

Compound activity deposited in PubChem BioAssay by several laboratories.
